Screening results (PubChem BioAssay)
Most compounds without a hit are left out; they make up all but 4.1% or so of the library.
hcDAF12 agonist: H. contortus DAF-12 activation, primary screen. 370,000 tested, 1.4% active. activation, % at 6.8 µM. HEK293 hcDAF-12 lit1-tk-luc reporter, luminescence; 0% DMSO, 100% Δ7-dafachronic acid;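 active = activation above the mean of all tested compounds plus 3 SD, cut at about 5.5% in these data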;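 note: 100% = response to 3 µM Δ7-dafachronic acid high control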
hgDAF12 agonist: agonists of H. glycines DAF-12 nuclear receptor | HEK293 GAL4-hgDAF12 UAS-luciferase reporter, agonist luminescence; normalized to butyrate control | activation, % at 6.8 µM | 370,000 tested, 1.8% active | AID 687014;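 active = activation above a cutoff set at the mean of all screened compounds plus 3 SD, cut at about 10% in these data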;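 note: 0% = DMSO wells and 100% = sodium butyrate wells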
DAX1 inh-1: inhibitors of human orphan nuclear receptor DAX1 (NR0B1). P51843. HEK293 Gal4-DAX1 luciferase reporter, luminescence. inhibition, % at 6.75 µM. 340,000 tested, 0.99% active;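 active = inhibition above the mean over all tested compounds plus 3 SD, cut at about 4.2% in these data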;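 note: 0% = DAX1-transfected cells with DMSO and 100% = empty-vector control cells with DMSO; inhibition shows as a rise in luminescence from relieved DAX1 repression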
Target sequence (P51843 207-470 limits assumed): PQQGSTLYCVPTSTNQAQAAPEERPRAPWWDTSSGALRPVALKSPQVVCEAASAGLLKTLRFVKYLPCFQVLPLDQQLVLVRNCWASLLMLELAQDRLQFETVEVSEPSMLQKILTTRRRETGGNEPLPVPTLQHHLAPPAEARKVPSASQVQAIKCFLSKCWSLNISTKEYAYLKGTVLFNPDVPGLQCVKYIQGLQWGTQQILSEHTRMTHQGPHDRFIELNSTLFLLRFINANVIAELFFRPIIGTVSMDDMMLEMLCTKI
DAX1 inh-2: blocks DAX1 repression of SF-1 activated StAR promoter; 370,000 tested, 1.1% active; HEK293T StAR-luciferase reporter, SF-1/DAX-1 repression relief; inhibition, % at 6.8 µM;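 active = inhibition above the mean over all tested compounds plus 3 SD, cut at about 3.6% in these data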;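 note: 0% = DAX-1 cells with DMSO and 100% = cells lacking DAX-1 with DMSO; higher inhibition means more luminescence from relief of DAX-1 repression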
ssDAF12 agonist: S. stercoralis DAF-12 activation, primary screen; HEK293 ssDAF-12/GRIP1 lit1-tk-luc reporter, luminescence; % of 3 µM dafachronic acid response; activation, % at 6.8 µM; 370,000 tested, 1% active; AID 652126;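 active = activation above the mean over all tested compounds plus 3 SD, cut at about 0.9% in these data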;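 note: 0% = DMSO-only wells and 100% = 3 µM delta7-dafachronic acid wells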
* hit, by the source's call; x = no result given.

SMILES | hcDAF12 agonist | hgDAF12 agonist | DAX1 inh-1 | DAX1 inh-2 | ssDAF12 agonist
COc1ccc(NC(=O)C2C3C=CC(C3)C2C(=O)NCc2ccco2)c(OC)c1 (stereo unspecified) | -1 | 1 | 5.9* | 0 | -1
Nn1c(-c2ccccc2)nc2cc(Cl)ccc2c1=O | 5.7* | 5 | 1 | 1 | 1.9*
COC(=O)[C@]12C[C@H](CC(=O)NCc3cccc(C(F)(F)F)c3)C(=O)N(CCC3=CCCCC3)C1=C[C@H](C(C)C)O[C@@H]2C1CC1 | -2 | 1 | x | -1 | -1
C=CCOC(=O)N[C@H](c1cccc(OC)c1)[C@H](C)/C=C/CC(=O)OC | -3 | -1 | x | 0 | -1
COC(=O)c1ccc(CN2CCCC(CO)(Cc3ccc(F)cc3F)C2)cc1 (stereo unspecified) | -2 | -1 | -1 | 0 | 1.0*
O=C(CSc1nnc(-c2ccc(Br)cc2)o1)Nc1cccc2ccccc12 | 0 | 2 | 0 | 1 | -1
CCOc1ccc(-c2ccc(SCC(=O)Nc3nnc(CC)s3)nn2)cc1 | 2 | 13* | 3 | 3.7* | 0
CCCCCCn1c(COc2ccccc2F)nnc1SCC(=O)c1c(N)n(C)c(=O)n(C)c1=O | -1 | 0 | x | 1 | 1.2*
CCOC(=O)C1CCN(C(=O)C(C)(C)NC(=O)Nc2ccc(OC)c(Cl)c2)CC1 | 0 | -2 | x | x | -1
CC1CN(C(=O)COC(=O)c2ccc3ccccc3c2)CC(C)O1 (stereo unspecified) | 1 | -3 | 2 | 0 | -1
CC(C)C(=O)Nc1c(-c2ccccc2)c(=O)c2ccccc2n1C | 2 | 0 | 1 | 0 | -2
O=C(NCc1ccccc1)c1ccc(-c2ccccc2F)o1 | 1 | 10 | 3 | 3 | 0.9*
CCOc1ccc2nc(SCC3CC3(Cl)Cl)[nH]c2c1 (stereo unspecified) | 1 | 12* | 5.1* | 0 | -1
CN(C)c1nc(-c2ccccc2)ns1 | 0 | 1 | 1 | 0 | -1
Fc1ccc(Nc2nnc(-c3ccncc3)s2)cc1Cl | 0 | 3 | x | 1 | -1
CC12CCC(=O)N1C(C(=O)Nc1ccc(F)c(Cl)c1)CS2 (stereo unspecified) | 1 | 2 | 1 | 0 | -1
CN(C(=O)COC(=O)c1ccc(Br)c([N+](=O)[O-])c1)c1c(N)n(Cc2ccccc2)c(=O)[nH]c1=O | -1 | 0 | 2 | 0 | -1
N#Cc1ccc(-c2nc3ccc(Cl)cn3c2Cc2cccc(F)c2)cc1 | -3 | 5 | x | 0 | -2
O=C(NC1CCCc2ccccc21)c1ccc(F)cc1F (stereo unspecified) | -1 | 0 | -1 | 0 | -1
Cc1ccnc(SCc2nc3ccccc3s2)n1 | 5.8* | 9 | 3 | 2 | 0
CC(C)(C)OC(=O)N1c2ccccc2[C@]2(N3CCCC3)C[C@H](C(=O)O)N(C(=O)OC(C)(C)C)[C@H]12 | 0 | 5 | x | 0 | -1
Cc1c(C)c2ccc(OCC(=O)Nc3ccccn3)cc2oc1=O | 1 | 3 | 4 | 4 | 0
O=S(=O)(Nc1ccc(-c2cn3ccccc3n2)cc1)c1ccccc1 | 1 | 6 | 4.3* | 0 | -1
CC1CSc2ccccc2NC1=S (stereo unspecified) | 1 | -1 | -1 | -1 | -1
O=C(OCc1nc2ccccc2s1)c1cc2ccccc2oc1=O | 6.2* | 4 | x | 1 | 0.9*
SMILES | hcDAF12 agonist | hgDAF12 agonist | DAX1 inh-1 | DAX1 inh-2 | ssDAF12 agonist
Cc1ccc(OCC(=O)N2CCc3ccccc32)c([N+](=O)[O-])n1 | 0 | 11* | 0 | 2 | -2
O=C(COc1ccccc1Cl)NC(=S)N1CCc2ccccc21 | 5.9* | 2 | 0 | 1 | -1
CN(CC(=O)NCc1ccccc1Cl)S(=O)(=O)c1ccc2c(c1)n(C)c(=O)c(=O)n2C | 5.6* | 1 | 0 | 0 | -1
COc1cccc(CNC(=O)CNC(=O)N2CC(=O)Nc3ccccc32)c1 | -1 | 1 | 1 | 3.7* | -1
N#C/C(=C\c1cccs1)C(=O)Nc1ccccn1 | 3 | 7 | 6.9* | 3 | 1
CCN(CC)CCCNC(=O)C(C)n1c2ccccc2c2nc(=O)cc(C)n21 (stereo unspecified) | -1 | -1 | 5.4* | 1 | -1
COc1ccc(CNC(=O)CSc2ccsc2[N+](=O)[O-])cc1 | 3 | 7 | 0 | 2 | 1.3*
CC(C)c1nc2ccc(Br)cn2c1NC1CCCC1 | -2 | -4 | -1 | -1 | -1
Cc1cnc(NC(=O)Cc2ccc(Br)cc2)s1 | 0 | -2 | 0 | 0 | -1
NC(=O)c1cc2ccncc2c2ccccc12 | -3 | 11* | 0 | 0 | -2
OCCN(Cc1ccccc1)CC(O)COc1ccc(-c2ccccc2)cc1 (stereo unspecified) | -1 | -1 | 1 | 0 | -1
CCn1c(Cc2cccs2)nnc1SCC(=O)Nc1ccc(OCc2ccccc2)cc1 | -1 | 7 | x | -2 | -2
CCCNC(=O)N(C)C[C@@H]1Oc2cc(C#CC(C)(C)O)ccc2S(=O)(=O)N([C@H](C)CO)C[C@H]1C | -1 | 0 | 1 | 0 | -1
O=C(NCCc1ccccc1)c1cnc2ccccc2n1 | 5 | 13* | 1 | 1 | 0
Cc1ccnc(NC(=O)c2ccc3[nH]c(=O)c(=O)[nH]c3c2)c1 | 1 | 2 | 0 | 0 | 3.3*
COc1ccc(S[C@]2(C(=O)N(C)C)CC(=O)N(C(=O)Nc3ccc(C)c(Cl)c3)[C@@H]2c2ccc(OC)cc2)cc1 | -2 | 1 | x | -1 | 0
CCCCc1ccc(NC(=O)N[C@@H](C)C(=O)O)cc1 | 0 | 2 | 0 | 0 | 0
COc1ccc(NC(=O)CSc2nnc(NC(=O)C3CCC3)s2)cc1 | -2 | 0 | 0 | 0 | -1
CC(=O)c1ccc(OCc2cc(C(=O)N(C)Cc3ccccn3)no2)cc1 | 4 | 9 | 0 | 4.0* | 1.0*
O=C(CN1CCN(C(c2ccccc2)c2ccccc2)CC1)N1N=CCC1c1ccccc1 (stereo unspecified) | 0 | -2 | 0 | 0 | -1
COC(=O)c1ccccc1NC(=O)CNCCc1ccc(OC)c(OC)c1 | -2 | -2 | 0 | 0 | -1
CCN(CC)CCNc1ncnc2c1sc1nc(N3CCOCC3)c3c(c12)CC(C)(C)SC3 | -2 | -1 | 0 | 0 | 1.1*
COc1cccc(C2CC(c3ccccc3)Nc3ncnn32)c1 (stereo unspecified) | 2 | 2 | 0 | 0 | -1
O=C(Nc1cccc2ccccc12)C(=O)C1C(=O)Nc2ccccc21 (stereo unspecified) | 6.1* | 2 | 0 | 0 | 0
COc1ccc(C)c2sc(N(CCN(C)C)C(=O)/C=C/c3cccs3)nc12 | 6.1* | 1 | 0 | 0 | 1.2*
CC(Sc1nnc(-c2ccc(OC(F)F)cc2)n1N)C(=O)NCC1CCCO1 (stereo unspecified) | 0 | 1 | 0 | 4.4* | -1
Cc1ccc(NC(=O)OC2CC3CC2[C@H]2CCCCN2C3)cc1 (stereo partly specified) | 0 | 11* | x | 0 | -1
Cn1cc(C2(C)CCOc3ccccc32)c2ccccc21 (stereo unspecified) | 1 | 4 | x | 2 | 0
